FH mod: Identification of activators of human fumarate hydratase by quantitative high-throughput screening. 0.22% of 54,000 active. Potency, µM (top dose mostly 79.9 µM), without a hit: at the top dose activity change, negative = inhibition, usual class: inhibitors. FH coupled MDH/diaphorase resazurin fluorescence, 15 min; also: potency is read from the fitted curve at half-maximal effect; % is scaled to controls: 0 for no effect and ±100 for the full control effect; the screen sought activators but most active calls are inhibition curves; nearly all actives have a fitted effect of over 45% in size
NTMT1 inhibitor: inhibitors of human N-terminal methyltransferase NTMT1; NTMT1 MTase-Glo SAH luminescence, purified enzyme; Potency, µM (highest dose often 114 µM), for inactives: at the highest dose activity change, negative = inhibition, most hits filed as inhibitors; 2.5% of 59,000 active;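 also: potency is read from the fitted curve at half-maximal effect; plate controls were DMSO vehicle for no effect and no enzyme for full effect; nearly all actives have a fitted effect of over 65% in size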
Target sequence (Q9BV86 whole entry, looked up): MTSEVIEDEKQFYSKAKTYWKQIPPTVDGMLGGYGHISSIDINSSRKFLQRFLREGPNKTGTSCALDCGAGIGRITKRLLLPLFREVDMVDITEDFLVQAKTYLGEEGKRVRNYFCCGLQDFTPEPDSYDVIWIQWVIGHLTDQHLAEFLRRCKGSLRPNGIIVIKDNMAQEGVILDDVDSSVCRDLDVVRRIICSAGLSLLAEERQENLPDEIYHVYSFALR
HTT promoter inh: HTT promoter inhibition | HEK293 HTT promoter firefly luciferase reporter, 24 h | Potency, µM (highest dose often 57.5 µM), inactives show top-dose activity change, negative = inhibition, most hits filed as inhibitors | 0.93% of 48,000 active | AID 1508623; also: potency is read from the fitted curve at half-maximal effect; nearly all actives have a fitted effect of over 50% in size
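HEK293 cells carrying firefly luciferase reporters were seeded at 2,500 per well in Opti-MEM and cultured for 24 h. They were then treated with compounds at up to 57.5 uM final for 24 h at 37 degrees C before Dual-Glo luminescence readout.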
HTT-AS promoter: HTT-AS promoter activation; HEK293 HTT-AS promoter firefly luciferase reporter, 24 h; response scale: percent change from vehicle, -100% = no light; Potency, µM (highest dose often 57.5 µM), for the others: top-dose activity change, positive = activation, usual class: activators; 0.24% of 48,000 active; also: potency is read from the fitted curve at half-maximal effect; nearly all actives have a fitted effect of over 55% in size
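HEK293 luciferase promoter-reporter cells (2,500/well) plated 24 h, then compounds added at up to 57.5 uM final for 24 h at 37 °C. Firefly luminescence by Dual-Glo, normalized to vehicle (0%) and zero RLU (-100%).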
Sfp PPTase inh: inhibitors of Bacillus subtilis Sfp PPTase, optimization followup; 78% of 230 active; shares compounds with NTMT1 inhibitor; Potency, µM (top dose mostly 114 µM), for inactives: top-dose activity change, negative = inhibition, most hits filed as inhibitors; purified Sfp PPTase enzyme activity, qHTS
HM489 growth: reduces growth of B. subtilis HM489 strain. shares compounds with NTMT1 inhibitor. B. subtilis HM489 (acpS-) growth, BacTiter-Glo, 5 h. Potency, µM (top dose mostly 114 µM), for the others: at the highest dose activity change, negative = inhibition, actives largely listed as inhibitors. 50% of 220 active. AID 540353
Sfp gel opt: Sfp PPTase inhibition, gel-based detection; shares compounds with NTMT1 inhibitor; purified Sfp PPTase, gel-based product detection; Potency, µM (series often up to 250 µM), for inactives: at the top dose activity change, negative = inhibition, hits mostly inhibitors; 54% of 220 active; AID 540355
Sfp gel: confirmation of Bacillus subtilis Sfp PPTase inhibitors. shares compounds with NTMT1 inhibitor. purified Sfp PPTase, gel-based product detection. Potency, µM (titrated, usually from 250 µM), for the others: at the top dose activity change, negative = inhibition, actives largely listed as inhibitors. 90% of 45 active. AID 602362
Sfp inh SAR2: inhibits B. subtilis Sfp PPTase in second SAR round; shares compounds with NTMT1 inhibitor; purified Sfp enzyme, PPTase activity, qHTS; Potency, µM (doses to about 57.1 µM), for the others: at the top dose activity change, negative = inhibition, most hits filed as inhibitors; 87% of 230 active; AID 602370
hGST A1-1 inh: counter-screen for Sfp PPTase inhibitors: hGST A1-1 inhibition. shares compounds with NTMT1 inhibitor. hGST A1-1 enzyme activity counter-screen, qHTS. Potency, µM (series often up to 114 µM), for inactives: at the highest dose activity change, negative = inhibition, actives largely listed as inhibitors. 55 tested, under 10 active
HSD17B4 inh: inhibits human HSD17B4, off-target for HPGD inhibitors; Potency, µM (doses to about 57.1 µM), without a hit: top-dose activity change, negative = inhibition, hits mostly inhibitors; AID 743187; 10% of 230 active; purified HSD17B4, estradiol/NAD+, NADH fluorescence; shares compounds with NTMT1 inhibitor
ALDH1A1 inh: inhibits human ALDH1A1, off-target for HPGD inhibitors | shares compounds with NTMT1 inhibitor | recombinant ALDH1A1, NADH fluorescence, propionaldehyde/NAD+ | Potency, µM (titrated, usually from 57.1 µM), for the others: top-dose activity change, negative = inhibition, most hits filed as inhibitors | 93% of 230 active
NNMT counter: blocks human NNMT methyltransferase; shares compounds with NTMT1 inhibitor; NNMT MTase-Glo luminescence, SAH detection; Potency, µM (doses to about 57.1 µM), without a hit: at the highest dose activity, negative = inhibition, usual class: inhibitors; 10% of 120 active
Target sequence (P40261 whole entry, looked up): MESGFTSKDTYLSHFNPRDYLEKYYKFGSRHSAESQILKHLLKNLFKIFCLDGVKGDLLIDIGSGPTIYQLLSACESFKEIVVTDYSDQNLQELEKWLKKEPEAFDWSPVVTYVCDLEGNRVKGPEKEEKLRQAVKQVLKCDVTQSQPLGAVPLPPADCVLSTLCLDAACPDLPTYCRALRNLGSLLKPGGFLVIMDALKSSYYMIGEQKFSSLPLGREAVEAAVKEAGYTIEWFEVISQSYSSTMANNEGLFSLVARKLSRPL
The depositor's hits bear a star; ? = inconclusive; nt = not tested or not shown; [ ] = another dose, or the depositor's remark. A selection: hits, their analogues and other compounds. The true share with any hit is near 2.6%. Calls follow the shape of the dose curve; as a rule, active = well fitted curve in the direction sought with a large enough effect; inconclusive = small, poorly fitted or top-dose-only effect, or another doubt; inactive = no such curve, though single readings can be large; an effect the other way counts as inactive or inconclusive.

SMILES	FH mod	NTMT1 inhibitor	HTT promoter inh	HTT-AS promoter	Sfp PPTase inh	HM489 growth	Sfp gel opt	Sfp inh SAR2	HSD17B4 inh	ALDH1A1 inh	others
CCCCC(CC)CN=C(N)NC(N)=NCCCCCCN=C(N)NC(N)=NCC(CC)CCCC (configuration not stated)	-3%[53.3 µM]	3.2µM*	?	-77%	nt	nt	nt	nt	nt	nt
Cc1cc(C(=O)N2CCN(c3ccccc3F)CC2)c2c(C)nn(-c3ccccc3)c2n1	-15%	25%	?	-34%	nt	nt	nt	nt	nt	nt
Cc1cc(C)nc(NC(=S)N2CC3CN(c4ccc(Cl)cc4C(F)(F)F)CC3C2)c1 (configuration not stated)	nt	?	nt	nt	0.26µM*	nt	nt	0.73µM*	-27%	8.6µM*	hGST A1-1 inh=?
CCN(CC)C(C)CN1c2ccccc2Sc2ccccc21 (configuration not stated)	-4%[53.3 µM]	-21%[57.5 µM]	14%	-1%	nt	nt	nt	nt	nt	nt
COc1ccc(/C=C\c2cc(OC)c(OC)c(OC)c2)cc1O	nt	-17%	nt	nt	nt	nt	nt	nt	nt	nt
CC1C(=O)CC2C3CCC(C(=O)O)C12CC3(C)CO (configuration not stated)	-4%	?	nt	nt	nt	nt	nt	nt	nt	nt
CCOC(=O)c1[nH]c(C)c(C(=O)NCc2ccc(F)cc2)c1C	7%	-2%	-37%	0%	nt	nt	nt	nt	nt	nt
COc1cccc(NC(=S)N2CCN(c3cccc(Cl)c3Cl)CC2)n1	nt	?	nt	nt	?	?	?	5.8µM*	-15%	1.2µM*
CCCC1=CC2=C(CO1)C(=O)C(C)(O)C(OC(=O)c1c(C)cc(OC)cc1O)C2 (configuration not stated)	-3%[53.3 µM]	5%[29.8 µM]	nt	nt	nt	nt	nt	nt	nt	nt
COc1cccc(-c2cn(-c3ccc(CCN4CCC(O)CC4)cc3)c3ncnc(N)c23)c1	-2%	13µM*	nt	nt	nt	nt	nt	nt	nt	nt	NNMT counter=?
Cc1cc(C)nc(NC(=S)N2CCN(c3ccc(F)c(F)c3F)CC2)c1	nt	?	nt	nt	2.1µM*	21µM*	7.9µM*	1µM*	-23%	9.6µM*	Sfp gel=2.4µM*;hGST A1-1 inh=-3%
CCOc1cccc2c1OC(c1ccc(F)cc1)C([N+](=O)[O-])=C2 (configuration not stated)	-3%	-20%	nt	nt	nt	nt	nt	nt	nt	nt
Fc1ccc(Nc2nc3nonc3nc2Nc2cccc(C(F)(F)F)c2)cc1	?	7%	1.3µM*	-95%	nt	nt	nt	nt	nt	nt
CC1(C)CC[C@]2(C(=O)O[C@@H]3O[C@H](CO)[C@@H](O)[C@H](O)[C@H]3O)CC[C@]3(C)C(=CCC4[C@@]5(C)C[C@@H](O)[C@H](O)[C@@](C)(CO)C5[C@H](O)C[C@]43C)C2[C@@H]1O (some centres not stated)	-6%[20.6 µM]	?	nt	nt	nt	nt	nt	nt	nt	nt

Compound activity deposited in PubChem by National Center for Advancing Translational Sciences (NCATS).
